Shown are actives, neighbours in structure and some others; about 8.1% of the full set was active somewhere.
MITF inhib – MITF inhibition. TRPM1 promoter luciferase, luminescence, 24 h. inhibition, % (test concentration not listed). hit rate 0.28% among 37,000. AID 2240; in the data active means inhibition above about 85%; inconclusive means no clear call, values can overlap the other calls; inactive means below about 68%;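 further: human melanocyte line stably carrying TRPM1 promoter luciferase reporter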
NOMO-1 viab – STK33 inhibitor candidate reducing NOMO-1 cell viability; NOMO-1 AML viability, CellTiter-Glo luminescence, 72 h; inhibition, % (no concentration beside the values); hit rate 7.5% among 37,000; AID 2330; in the data active means inhibition above about 80%; inconclusive means no clear call, values can overlap the other calls
Shh pathway inh – Sonic Hedgehog pathway inhibition; Shh-LIGHT2 Gli-luciferase reporter, 30 h; inhibition, % (test concentration not listed); AID 2313; hit rate 2.1% among 22,000;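 active means mean inhibition across valid replicates above about 65%, limit read from the data; inconclusive means mean under the limit, yet half or more replicates past it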;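 further: pathway switched on by Shh-conditioned medium diluted 1 in 25 in low serum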
Large screens that a line does not name were inactive.

C[C@@H]1CN([C@@H](C)CO)C(=O)c2cc(NS(=O)(=O)c3ccc(F)cc3)ccc2O[C@H]1CN(C)Cc1ccccc1	none (no result: Shh pathway inh)
C[C@H](CO)N1C[C@H](C)[C@H](CN(C)Cc2ccc(C(=O)Nc3ccccc3N)cc2)Oc2ccc(NC(=O)Nc3ccc(C(F)(F)F)cc3)cc2CC1=O	NOMO-1 viab 140 (no result: Shh pathway inh)
O=C(NCc1ccccn1)C(=O)Nc1ccc(Cl)c(Cl)c1	none (no result: Shh pathway inh)
C[C@H](CO)N1C[C@H](C)[C@H](CN(C)Cc2ccc(Cl)c(Cl)c2)Oc2ccc(NC(=O)Nc3ccc4c(c3)OCO4)cc2C1=O	NOMO-1 viab 88
O=c1c2ccccc2c(C=Nc2cccc(C(F)(F)F)c2)c(O)n1-c1ccccc1	NOMO-1 viab 106
COc1ccc(NC(=O)c2ccccc2NC(=O)COc2cccc(OC)c2)cc1	none (no result: Shh pathway inh)
Cc1ccc(S(=O)(=O)N(Cc2cc3cccc(C)c3[nH]c2=O)c2ccccc2)cc1	NOMO-1 viab 116.5 (no result: Shh pathway inh)
Cc1cc2ncc(-c3ccnc(SCCS(=O)(=O)c4ccccc4)n3)c(C)n2n1	none
CC(C)c1ccc2c(c1)CCC1[C@](C)(C(=O)O)CCC[C@]21C (some centres undefined)	none
C[C@H]1CN([C@@H](C)CO)C(=O)Cc2cc(NC(=O)Cc3ccccc3)ccc2O[C@@H]1CN(C)CC1CC1	none
COc1ccc(OC)c(S(=O)(=O)N(C)CC(=O)Nc2ccc(C(F)(F)F)cc2)c1	none (no result: Shh pathway inh)
COc1ccc(NC(=O)N(C)C[C@@H]2Oc3ccc(NC(=O)Nc4ccc5c(c4)OCO5)cc3C(=O)N([C@@H](C)CO)C[C@H]2C)cc1	none
C[C@H]1CN([C@@H](C)CO)C(=O)c2cc(NC(=O)Nc3ccc(C(F)(F)F)cc3)ccc2O[C@@H]1CN(C)C(=O)NC1CCCCC1	none
C[C@@H]1CCCCO[C@H](CN(C)C(=O)Nc2cccc3ccccc23)[C@@H](C)CN([C@H](C)CO)C(=O)c2cc(NS(=O)(=O)c3ccccc3)ccc2O1	none (no result: Shh pathway inh)
C[C@H](CO)N1C[C@H](C)[C@H](CN(C)Cc2ccc(Cl)c(Cl)c2)Oc2ccc(NS(=O)(=O)c3ccccc3)cc2CC1=O	none
C[C@H]1CN([C@@H](C)CO)C(=O)Cc2cc(N(C)C)ccc2O[C@@H]1CN(C)S(=O)(=O)c1ccccc1	none
CC(=O)C(C#N)C(=O)Nc1cc(Br)ccc1Br (centres undefined)	none
COc1ccc(CCNC(=O)Nc2ccc(C(C)=O)cc2)cc1OC	none (no result: Shh pathway inh)
C[C@H]1CN([C@@H](C)CO)C(=O)c2cc(NC(=O)C3CCCCC3)ccc2O[C@@H]1CN(C)CC1CC1	none
Cc1ccc(S(=O)(=O)N(C)C[C@H]2Oc3c(NC(=O)Nc4ccc(C(F)(F)F)cc4)cccc3C(=O)N([C@H](C)CO)C[C@@H]2C)cc1	none
CCN(CC)c1cc(-c2cccs2)nc(SCC(=O)c2cccs2)c1C#N	NOMO-1 viab 122
Cc1cc(C(C)(C)C)c(O)c(C(C)(C)C)c1	none
COC(=O)COc1cccc(NC(=O)c2ccccc2I)c1	NOMO-1 viab 110 (no result: Shh pathway inh)
COc1ccc(S(=O)(=O)N(C)CC(=O)NC2CC2)cc1C	none (no result: Shh pathway inh)
CC1(C)C(=O)C=CC2(C)C1CC(O)C1(C)C3=CCC(c4ccoc4)C3(C)CCC21 (centres undefined)	NOMO-1 viab 119
CNC[C@H]1Oc2c(NS(=O)(=O)c3ccc(C)cc3)cccc2C(=O)N([C@@H](C)CO)C[C@@H]1C	none
O=C(c1ccccc1)c1ccc2nc(-c3cccc(NC(=O)C4CCCO4)c3)[nH]c2c1 (centres undefined)	NOMO-1 viab 100 (no result: Shh pathway inh)
CC(=O)c1ccc(NC(=O)c2ccc(CSc3nc4ccc([N+](=O)[O-])cc4s3)cc2)cc1	none (no result: Shh pathway inh)
Cc1cccc(C)c1N(CC(=O)Nc1ccc(Br)cc1)S(C)(=O)=O	none (no result: Shh pathway inh)
COc1ccc(CN(C)C[C@@H]2Oc3c(NC(=O)Nc4ccc(OC)cc4)cccc3C(=O)N([C@@H](C)CO)C[C@H]2C)cc1	NOMO-1 viab 93
C[C@@H]1CN([C@@H](C)CO)C(=O)c2cccc(NC(=O)c3nc4ccccc4s3)c2O[C@@H]1CN(C)Cc1ccc(C(=O)O)cc1	none
C[C@@H]1CN([C@@H](C)CO)C(=O)c2cc(NC(=O)Nc3ccc(C(F)(F)F)cc3)ccc2O[C@@H]1CN(C)C(=O)NC1CCCCC1	NOMO-1 viab 107
C[C@H]1CN([C@@H](C)CO)C(=O)c2cccc(NC(=O)C3CCOCC3)c2O[C@H]1CN(C)S(=O)(=O)c1ccc(Cl)cc1	Shh pathway inh 84
CN(C)CCNc1oc(COc2ccc(Br)cc2)nc1C#N	none (no result: Shh pathway inh)
Cc1ccc(Cl)c(NC(=O)NCCN2CCN(c3ccccc3[N+](=O)[O-])CC2)c1	none (no result: Shh pathway inh)
Cc1nnc(Nc2cccc(Cl)c2C)s1	none
COc1ccc(N2Cc3ccccc3C3(CCOCC3)C2=N)cc1	none
C[C@H]1CN([C@@H](C)CO)C(=O)Cc2cc(NC(=O)CCCCCC(=O)Nc3ccccc3N)ccc2O[C@H]1CN(C)Cc1ccc(-c2ccccc2)cc1	NOMO-1 viab 142.3 (no result: Shh pathway inh)
COc1cc(SC)ccc1C(=O)NC1CC1	none
COC(Cc1nc2ccccc2s1)C(=O)O (centres undefined)	NOMO-1 viab inconclusive (no result: Shh pathway inh)
C[C@H](CO)N1C[C@H](C)[C@H](CN(C)Cc2ccncc2)Oc2ccc(NC(=O)Nc3ccccc3)cc2C1=O	NOMO-1 viab 97
COc1ccc(OC)c(-n2c(=S)[nH]c3cc(C(=O)N4CCC(C(N)=O)CC4)ccc3c2=O)c1	none
Cc1ccc(S(=O)(=O)N2C(=O)CCC2C(=O)Nc2ccc(I)cc2)cc1 (centres undefined)	none (no result: Shh pathway inh)
C[C@H]1CN([C@@H](C)CO)C(=O)c2cccc(NC(=O)C3CCOCC3)c2O[C@@H]1CN(C)Cc1ccc(C(=O)Nc2ccccc2N)cc1	none (no result: Shh pathway inh)
C[C@H]1CN([C@@H](C)CO)C(=O)c2cc(NC(=O)Nc3ccccc3)ccc2O[C@@H]1CN(C)Cc1ccc(Oc2ccccc2)cc1	NOMO-1 viab 97
COc1ccc(NC(=O)Nc2ccc3c(c2)C(=O)N([C@H](C)CO)C[C@@H](C)[C@@H](CN(C)Cc2ccc(C(F)(F)F)cc2)O3)cc1	none (no result: Shh pathway inh)
C[C@H]1CN([C@@H](C)CO)C(=O)c2cc(NC(=O)Nc3ccc(F)cc3)ccc2O[C@@H]1CN(C)C(=O)Nc1ccc(C(F)(F)F)cc1	none
CCCCCCCCNC(C)C(O)c1ccc(SC(C)C)cc1 (centres undefined)	NOMO-1 viab 120.5
C[C@@H]1CCCCO[C@H](CN(C)Cc2ccc(C(=O)Nc3ccccc3N)cc2)[C@@H](C)CN([C@H](C)CO)C(=O)c2cc(NS(=O)(=O)c3ccc(Cl)cc3)ccc2O1	NOMO-1 viab 127 (no result: Shh pathway inh)
Cc1cc2c(c(=O)n1CCN1CCOCC1)C(c1cccc(F)c1)C(C#N)=C(N)O2 (centres undefined)	none (no result: Shh pathway inh)
CC(NCCc1ccc(O)cc1)C(O)c1ccc(O)cc1 (centres undefined)	none
C=C1CC[C@@H]2[C@](C)(CO)[C@H](O)CC[C@@]2(C)[C@@H]1C/C=C1/C(=O)OC[C@H]1O	NOMO-1 viab 108
Cc1cc(C)nc(N/C(=N/S(=O)(=O)c2ccc(Br)cc2)N2CCC(C)CC2)n1	none
COc1ccc(S(=O)(=O)N(C)C[C@@H]2Oc3ccc(NS(C)(=O)=O)cc3CC(=O)N([C@H](C)CO)C[C@H]2C)cc1	none
COc1ccc(S(=O)(=O)N(C)C[C@H]2Oc3c(NC(=O)Nc4ccc(C(F)(F)F)cc4)cccc3C(=O)N([C@H](C)CO)C[C@@H]2C)cc1	NOMO-1 viab inconclusive
COc1ccc(C(=O)N(Cc2nc(-c3ccccc3)no2)C(C)C)cc1OC	none (no result: Shh pathway inh)
C[C@@H]1CCCCO[C@@H](CN(C)Cc2ccc(Cl)c(Cl)c2)[C@@H](C)CN([C@H](C)CO)C(=O)c2cc(NC(=O)C3CCCCC3)ccc2O1	NOMO-1 viab 114 (no result: Shh pathway inh)

Source: PubChem
